Luciferase inh – inhibitors of firefly (Photinus pyralis) luciferase. P08659. purified P. pyralis luciferase, luminescence, biochemical. 2.5% of 76,000 active. Potency, µM (doses to about 115 µM), actives largely listed as inhibitors; also: nearly all actives have a fitted effect of over 65% in size
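Purified 10nM P. pyralis luciferase with 10uM D-luciferin and 10uM ATP in 50mM Tris acetate pH 7.5, 10mM Mg acetate, 0.01% Tween-20, 0.05% BSA. qHTS titration; luminescence read by CCD imager.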
hNpr1 antagonist – human Npr1 receptor antagonism | HEK293 hNpr1 GloSensor cGMP, ANP-stimulated luminescence | Potency, µM (highest dose often 46.3 µM), most hits filed as inhibitors | 1.6% of 76,000 active | AID 1347048; calls by dose curve; also: nearly all actives have a fitted effect of over 60% in size
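HEK293 cells stably expressing human Npr1 and cGMP GloSensor pGS-40F, loaded 2 h with 2% GloSensor reagent, given compound 30 min at room temperature. Luminescence read before and 20 min after 0.1 nM hNppA.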
HEK cytotox – HEK 293 cell cytotoxicity | 6.6% of 94,000 active | Potency, µM (top dose mostly 115 µM), most hits filed as inhibitors | HEK 293 viability, ATP luminescence (CellTiter-Glo), 48-72 h; also: nearly all actives have a fitted effect of over 60% in size
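250 HEK 293 cells/well; compound by pintool; incubated 48 or 72 hr at 37 degree Celsius; CellTiter-Glo added, 10 min RT, luminescence imaged.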
3T3 cytotox – kills NIH 3T3 cells; NIH 3T3 viability, CellTiter-Glo ATP luminescence, 48-72 h; Potency, µM (series often up to 96.7 µM), hits mostly inhibitors; 4.3% of 94,000 active; AID 1345082; also: nearly all actives have a fitted effect of over 55% in size
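First NIH 3T3 cells are plated at 400 cells/well; next compound is pinned in; then plates incubate 48 or 72 hr at 37 °C; finally CellTiter-Glo is added and luminescence read after 10 min.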
NPR1 antag cnf – hNpr1 antagonism, confirmation assay | shares compounds with hNpr1 antagonist | HEK293 hNpr1 cGMP GloSensor luminescence, ANP-stimulated | Potency, µM (titrated, usually from 57.6 µM), most hits filed as inhibitors | 76% of 1,400 active; calls by dose curve; also: nearly all actives have a fitted effect of over 70% in size
Npr2 selectivity – antagonizes human Npr2, subtype selectivity check; 67% of 1,400 active; shares compounds with hNpr1 antagonist; Potency, µM (highest dose often 57.6 µM), actives largely listed as inhibitors; HEK293 hNpr2 GloSensor cGMP luminescence, CNP-stimulated; calls by dose curve; also: nearly all actives have a fitted effect of over 70% in size
FLuc counter – FLuc enzyme inhibition, Npr1 counter-screen | 0.7% of 1,400 active | purified FLuc enzyme, luminescence, Km substrate | Potency, µM (doses to about 57.6 µM), usual class: inhibitors | AID 1347047 | shares compounds with hNpr1 antagonist
GloSensor cGMP – reduces cGMP signal in GloSensor control cells; shares compounds with hNpr1 antagonist; HEK293 GloSensor cGMP, SNP-stimulated, luminescence; Potency, µM (highest dose often 57.6 µM), most hits filed as inhibitors; 69% of 1,400 active; calls by dose curve; also: nearly all actives have a fitted effect of over 70% in size
Hits are given with their value; 0 = inactive; ? = inconclusive; - = no result shown. In the library only some 11% were active in any assay of this set; here they are far more common. Unless noted, calls follow the shape of the dose curve; as a rule, active = well fitted curve in the direction sought with a large enough effect; inconclusive = small, poorly fitted or top-dose-only effect, or another doubt; inactive = no such curve, though single readings can be large; an effect the other way counts as inactive or inconclusive.

SMILES | Luciferase inh | hNpr1 antagonist | HEK cytotox | 3T3 cytotox | NPR1 antag cnf | Npr2 selectivity | FLuc counter | GloSensor cGMP
CC(=O)Nc1ccccc1-c1c(C)nn2c1N(Cc1ccccc1)CCC2 | 0 | 0 | ? | ? | - | - | - | -
Cc1nn2c(c1-c1ccccc1OCc1ccccc1)N(CC1CC1)CCC2 | 0 | 7.1µM | ? | ? | 6.3µM | 31µM | 0 | 5.6µM
Cn1nccc1C(=O)N1CCC2(CC1)OCCN(Cc1ccccc1F)C2=O | 0 | 32µM | ? | 0 | 35µM | 31µM | 0 | 31µM
O=C(NCCc1cccc(Oc2ccccc2)c1)[C@H]1CCC[C@H](O)C1 | 0 | 14µM | ? | 0 | 24µM | 22µM | 0 | 22µM
CCn1cc(CN(C)C(=O)c2ccc3c(c2)C(O)CCCCCN3C)c(C)n1 (stereo not given) | 0 | ? | ? | ? | - | - | - | -
O=C(CCC1CCCC1)NCCc1noc(-c2ccccc2)n1 | 0 | ? | 79µM | ? | ? | 0 | 0 | 0
O=C(c1cccc(Cl)c1)N1CCC2(CC1)NC(=O)N(c1ccccc1Cl)N2 | 0 | 0 | ? | ? | - | - | - | -
CN(C(=O)c1cnc2n[nH]c(-c3ccccc3)c2n1)c1ccccc1 | 0 | 16µM | ? | ? | 31µM | 31µM | 0 | 20µM
Cc1ccccc1N1CCN(C(=O)c2nnn3c2COC(c2ccc(Cl)cc2)C3)CC1 (stereo not given) | 0 | 0 | 0 | 0 | - | - | - | -
Fc1ccc(CCNc2nccc(-c3cccnc3)n2)cc1 | ? | 0 | ? | ? | - | - | - | -
Cc1nn2c(c1-c1ccccc1C(N)=O)N(C(=O)c1ccccc1)CCC2 | 0 | 0 | 0 | ? | - | - | - | -
CC1(C)[C@H](Cc2cc(-c3ccc(F)cc3)on2)C[C@@H]1NS(C)(=O)=O | ? | ? | 71µM | ? | 40µM | 40µM | 0 | 35µM
Cc1ccccc1NC(=O)CC[C@H]1NC(=O)c2ccccc2NC1=O | 0 | 0 | 0 | 0 | - | - | - | -
COC(=O)[C@@H]1Cc2nc[nH]c2CN1C1CCOCC1 | 0 | 0 | 0 | 0 | - | - | - | -
COc1cc(Cl)ccc1C(=O)N1CCN(C(=O)c2nnn3c2COC(c2ccccc2)C3)CC1 (stereo not given) | 0 | ? | ? | ? | 22µM | ? | 0 | 31µM
CN(C)c1ccc(C(=O)N2CCCN(c3cc(-c4ccc(Cl)cc4)[nH]n3)CC2)cc1 | 0 | ? | ? | ? | - | - | - | -
COc1ccccc1C(=O)N1CC(=O)N(Cc2cccs2)CC(O)C1 (stereo not given) | - | - | ? | 0 | - | - | - | -
COc1cccc(Nc2ncc3c(n2)C(C)(C(=O)N2CCN(c4ccccn4)CC2)CC3)c1 (stereo not given) | 0 | 0 | ? | 0 | - | - | - | -
O=C1NCc2ccccc2CC12CCCN2Cc1ccc(Br)cc1 (stereo not given) | - | - | ? | ? | 0 | 0 | 0 | 0
COc1ccc(C(=O)Nc2ccc(-c3noc([C@@H]4CCCN4CC4CCCCC4)n3)cn2)cc1 | 0 | 10µM | 44.7µM | ? | 6.85µM | 12.2µM | 0 | 12.2µM
O=C(c1cccc(F)c1)N1CC(Oc2ccc(-c3nc(-c4ccccc4)no3)cc2)C1 | 0 | 0 | ? | 0 | - | - | - | -
Cn1ncc2c(C(=O)Nc3cncnc3)cc(-c3ccc(Cl)cc3Cl)nc21 | - | - | 0 | 0 | - | - | - | -
COc1ccc(-c2noc(-c3cccn3CC(=O)N3CCN(c4ccccc4OC)CC3)n2)cc1F | ? | 0 | ? | ? | - | - | - | -
CN(C)C(=O)c1cc(-c2ccccc2C(F)(F)F)nc2c1cnn2C | - | - | 0 | 0 | - | - | - | -
CCOc1ccccc1C(=O)NC1CCN(c2cc(C(F)(F)F)nc(C)n2)CC1 | 0 | ? | ? | ? | 24µM | ? | 0 | 24µM
SMILES | Luciferase inh | hNpr1 antagonist | HEK cytotox | 3T3 cytotox | NPR1 antag cnf | Npr2 selectivity | FLuc counter | GloSensor cGMP
CCC(C)NC(=O)N1CC(Oc2ccc(-c3noc(C4CCOCC4)n3)cc2)C1 (stereo not given) | 0 | 7.9µM | ? | ? | 5.4µM | 6.1µM | 0 | 4.8µM
O=C1N(Cc2cccnc2)C[C@H]2CN(Cc3ccc(C(F)(F)F)cc3)CCN12 | 0 | 10µM | ? | ? | 13µM | 18µM | 0 | 13µM
O=C(OCc1ccccc1)N1CCOCC12CCN(Cc1cccnc1)CC2 | 0 | 0 | ? | ? | - | - | - | -
COc1ccc(C(=O)N2CCC(Cc3nc(-c4ccccc4)no3)CC2)cc1OC | 0 | 2.8µM | ? | ? | 5.4µM | 6.9µM | 0 | 5.4µM
Cc1noc(-c2ccco2)c1C(=O)NCc1cccc2ccccc12 | 0 | 12.6µM | ? | ? | 24.3µM | ? | 0 | 30.6µM
CCC1Oc2ccc(NC(=O)c3ccccc3F)cc2CN(Cc2ccccc2F)C1=O (stereo not given) | 0 | 0 | ? | ? | - | - | - | -
COc1ccc(-c2cccc(COc3ccc4c(cnn4CC[S+](C)(=O)[O-])c3)c2)cc1 | ? | 0 | ? | ? | - | - | - | -
COc1cccc(C(=O)N2CCCC2C(=O)N2CCC(N3Cc4cccn4C3=O)CC2)c1 (stereo not given) | - | - | 0 | ? | - | - | - | -
Cn1nccc1C(=O)N1CC(CNC(=O)c2ccccc2)C2(C1)CN(c1ccccc1)C2 (stereo not given) | 0 | 0 | 0 | ? | - | - | - | -
COc1ccc(C(=O)N2CCCN(c3cc(-c4ccc(Cl)cc4)[nH]n3)CC2)cc1F | 0 | ? | ? | 25µM | 24µM | 22µM | 0 | 24µM
O=C(NCCN1CCOCC1)c1nc2sccn2c1-c1ccc(C(F)(F)F)cc1 | - | - | 0 | 0 | - | - | - | -
Cc1ccc(C(=O)N2CCC(Cc3nc(-c4ccccc4)no3)CC2)s1 | 0 | 6.3µM | 32µM | ? | 7.7µM | 9.7µM | 0 | 8.6µM
O=C(c1cccc2[nH]ccc12)N1CCCN(c2cc(-c3ccc(Cl)cc3)[nH]n2)CC1 | 0 | 10µM | ? | ? | 15µM | 19µM | ? | 14µM
COc1ccc(Cn2c(=O)c(C(=O)NCCc3ccc(Cl)cc3)nc3cccnc32)cc1 | - | - | 0 | 0 | - | - | - | -
O=C(NCC1CC1)c1nc2sccn2c1-c1ccccc1 | - | - | 0 | 0 | - | - | - | -
CC(C)C(=O)N1CCn2c(nnc2C2CCN(Cc3ccc(F)cc3F)C2)C1 (stereo not given) | - | - | 0 | 0 | - | - | - | -
Cc1cc(F)ccc1NC(=O)c1cc2n(n1)CC(c1ccc(Br)cc1)OC2 (stereo not given) | 0 | ? | 79µM | 0 | ? | ? | 0 | ?
CSc1ccc(-c2cccc(C(=O)NCCNC(=O)c3ccc(Cl)cc3)c2)cc1 | - | - | 0 | ? | - | - | - | -
COCc1nc(-c2ccc(OC3CN(C(=O)NCc4ccc(OC)cc4)C3)cc2)no1 | 0 | ? | 0 | ? | 24µM | ? | 0 | 19µM
